Measurements as given in the supplement of paper PMC10723795.
± gives the standard deviation of the averaged measurements.

Tested on: DLD1
Assay: nucleolar normality score relative to DMSO (fraction of DMSO control); RPE1 is a non-cancer human cell line; higher = more normal nucleoli (less nucleolar stress)
Description: (§1)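 Selected screen hits were validated in hTERT lines (BJ5TA, CHON-002, RPE1) and cancer lines (DLD1, HCT116). Cells were immunostained for nucleolin and UBF and the nucleolar normality score was measured per field of view, with 4 fields per drug. Scores are normalized to each cell line's own DMSO control. Dose and time are not stated for this panel.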

Structure (SMILES) | nucleolar normality score
CC(C)c1c2cc(-c3ccnc(NC4CCC(NC5CCOCC5)CC4)n3)ccc2nn1C (centres undefined) | 0.509 ± 0.046
CN(C)CCNC(=O)c1cccn2c(=O)c3cc4ccccc4cc3nc12 | 0.173 ± 0.037
CC(C)n1nc(-c2ccc3oc(N)nc3c2)c2c(N)ncnc21 [Sapanisertib] | 0.398 ± 0.035
CCc1cnn2c(NCc3ccc[n+]([O-])c3)cc(N3CCCC[C@H]3CCO)nc12 [Dinaciclib] | 0.442 ± 0.09
CC(C)c1cc(C(=O)N2Cc3ccc(CN4CCN(C)CC4)cc3C2)c(O)cc1O [Onalespib] | 0.363 ± 0.023
CC(C)C[C@H](NC(=O)[C@H](CCc1ccccc1)NC(=O)CN1CCOCC1)C(=O)N[C@@H](Cc1ccccc1)C(=O)N[C@@H](CC(C)C)C(=O)[C@@]1(C)CO1 [Carfilzomib] | 0.436 ± 0.059
C=CCNC1=C2C[C@@H](C)C[C@H](OC)[C@H](O)[C@@H](C)/C=C(\C)[C@H](OC(N)=O)[C@@H](OC)/C=C\C=C(/C)C(=O)NC(=CC1=O)C2=O | 0.436 ± 0.052
Cc1nc(-c2cn3c(n2)-c2ccc(-c4cnn(C(C)(C)C(N)=O)c4)cc2OCC3)n(C(C)C)n1 [Taselisib] | 0.485 ± 0.067
Cc1cnc(CNC(=O)c2c(=O)c3ccc(N4CCCN(C)CC4)nc3n3c2sc2ccccc23)cn1 | 0.224 ± 0.045
CN1CC[C@H](c2c(O)cc(O)c3c(=O)cc(-c4ccccc4Cl)oc23)[C@H](O)C1 [Flavopiridol] | 0.432 ± 0.076
COC[C@H](NC(=O)c1cnc(C)s1)C(=O)N[C@@H](COC)C(=O)N[C@@H](Cc1ccccc1)C(=O)[C@@]1(C)CO1 [Oprozomib] | 0.471 ± 0.054
COc1cccc2c1C(=O)c1c(O)c3c(c(O)c1C2=O)C[C@@](O)(C(=O)CO)C[C@@H]3O[C@H]1C[C@H](N)[C@H](O)[C@H](C)O1 [Doxorubicin] | 0.36 ± 0.056

Tested on: HCT116
Assay: as above
Description: as §1

Structure (SMILES) | nucleolar normality score
CC(C)c1c2cc(-c3ccnc(NC4CCC(NC5CCOCC5)CC4)n3)ccc2nn1C (centres undefined) | 0.507 ± 0.016
CN(C)CCNC(=O)c1cccn2c(=O)c3cc4ccccc4cc3nc12 | 0.202 ± 0.013
CC(C)n1nc(-c2ccc3oc(N)nc3c2)c2c(N)ncnc21 [Sapanisertib] | 0.549 ± 0.021
CCc1cnn2c(NCc3ccc[n+]([O-])c3)cc(N3CCCC[C@H]3CCO)nc12 [Dinaciclib] | 0.428 ± 0.052
CC(C)c1cc(C(=O)N2Cc3ccc(CN4CCN(C)CC4)cc3C2)c(O)cc1O [Onalespib] | 0.434 ± 0.027
CC(C)C[C@H](NC(=O)[C@H](CCc1ccccc1)NC(=O)CN1CCOCC1)C(=O)N[C@@H](Cc1ccccc1)C(=O)N[C@@H](CC(C)C)C(=O)[C@@]1(C)CO1 [Carfilzomib] | 0.574 ± 0.063
C=CCNC1=C2C[C@@H](C)C[C@H](OC)[C@H](O)[C@@H](C)/C=C(\C)[C@H](OC(N)=O)[C@@H](OC)/C=C\C=C(/C)C(=O)NC(=CC1=O)C2=O | 0.462 ± 0.027
Cc1nc(-c2cn3c(n2)-c2ccc(-c4cnn(C(C)(C)C(N)=O)c4)cc2OCC3)n(C(C)C)n1 [Taselisib] | 0.588 ± 0.052
Cc1cnc(CNC(=O)c2c(=O)c3ccc(N4CCCN(C)CC4)nc3n3c2sc2ccccc23)cn1 | 0.404 ± 0.19
CN1CC[C@H](c2c(O)cc(O)c3c(=O)cc(-c4ccccc4Cl)oc23)[C@H](O)C1 [Flavopiridol] | 0.452 ± 0.057
COC[C@H](NC(=O)c1cnc(C)s1)C(=O)N[C@@H](COC)C(=O)N[C@@H](Cc1ccccc1)C(=O)[C@@]1(C)CO1 [Oprozomib] | 0.658 ± 0.046
COc1cccc2c1C(=O)c1c(O)c3c(c(O)c1C2=O)C[C@@](O)(C(=O)CO)C[C@@H]3O[C@H]1C[C@H](N)[C@H](O)[C@H](C)O1 [Doxorubicin] | 0.253 ± 0.036
